# From PubChem
# SMN2 splice enh = SMN2 splice variant enhancement. HEK293 SMN2-luciferase splicing reporter, luminescence, 30-36 h. actives 2.8% (n = 210,000). Potency, µM (series often up to 46.1 µM), inactives show at the top dose activity change, positive = activation, usual class: activators; note: % of control where 0% means no effect; nearly all actives have a fitted effect of over 55% in size
#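 HEK293 cells carry an SMN2 minigene-luciferase reporter in which exon 7 inclusion puts luciferase in frame. Cells were seeded at 2000 cells/well, attached for 10-12 hours, then exposed to compounds for 30-36 hours at 37C before ONE-Glo luminescence.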
# ELG1 genotox = induces genotoxicity in HEK293T cells with luciferase-tagged ELG1 | actives 1.3% (n = 330,000) | HEK293T ELG1-luciferase reporter, luminescence, 16 h | AID 504466 | Potency, µM (doses to about 46 µM), without a hit: at the highest dose activity change, positive = activation, most hits filed as activators; note: % of control where 0% means no effect; nearly all actives have a fitted effect of over 60% in size
#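 DMSO vehicle served as control against compound-treated ELG1-luciferase HEK293T cells; exposure lasted 16 hr at 37 °C and 5% CO2, followed by ONE-Glo luminescence detection after 30 min.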
# FLuc modulator = firefly luciferase modulation, counter-screen for miR-21 project | P08659 | purified FLuc, Km substrates, luminescence inhibition | Potency, µM (titrated, usually from 57.5 µM), inactives show at the highest dose activity change, negative = inhibition, hits mostly inhibitors | actives 6.9% (n = 360,000);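 note: plate controls were vehicle for no effect and reference inhibitor for full effect; nearly all actives have a fitted effect of over 55% in size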
# Target sequence (P08659 whole entry, looked up): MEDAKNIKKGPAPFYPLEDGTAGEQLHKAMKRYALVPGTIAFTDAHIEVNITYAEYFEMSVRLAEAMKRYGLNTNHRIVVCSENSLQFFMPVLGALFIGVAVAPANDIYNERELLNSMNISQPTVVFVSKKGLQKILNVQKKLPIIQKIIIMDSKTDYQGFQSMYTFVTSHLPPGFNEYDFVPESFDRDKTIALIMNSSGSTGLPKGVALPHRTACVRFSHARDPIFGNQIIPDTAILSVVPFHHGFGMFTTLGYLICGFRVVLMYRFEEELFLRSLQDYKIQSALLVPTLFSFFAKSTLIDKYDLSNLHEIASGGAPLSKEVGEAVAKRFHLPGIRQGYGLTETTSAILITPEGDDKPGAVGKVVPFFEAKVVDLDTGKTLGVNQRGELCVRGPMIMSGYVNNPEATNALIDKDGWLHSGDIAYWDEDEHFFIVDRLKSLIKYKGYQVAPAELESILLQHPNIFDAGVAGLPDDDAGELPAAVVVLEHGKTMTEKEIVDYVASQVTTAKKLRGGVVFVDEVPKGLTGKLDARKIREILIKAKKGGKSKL
#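 Purified P. pyralis luciferase (10nM final) with 10uM D-luciferin and 10uM ATP (Km levels) in 50mM Tris acetate pH 7.5, 10mM Mg acetate, 0.01% Tween-20, 0.05% BSA; qHTS 6-point titration, ~60 µM downward; luminescence read.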
# NPC1 prom act = activators of NPC1 promoter; Huh7 NPC1 promoter luciferase reporter, 24 h; Potency, µM (series often up to 9.22 µM), inactives show at the top dose activation, usual class: activators; actives 2.4% (n = 320,000); AID 485313; note: % of control where 0% means no effect; nearly all actives have a fitted effect of over 60% in size
#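 Cells: Huh7 expressing luciferase under the NPC1 promoter, 1500/well. Seeded 2 h, compound added, incubated 24 h at 37 °C. Luciferase reagent, 10 min ambient, then luminescence.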
# Rab9 promoter act = activators of Rab9 promoter | AID 485297 | Huh7 Rab9 promoter-luciferase reporter, luminescence, 24 h | actives 2.8% (n = 320,000) | Potency, µM (highest dose often 9.22 µM), inactives show at the top dose activation, negative = inhibition, actives largely listed as activators; note: % of control where 0% means no effect; nearly all actives have a fitted effect of over 60% in size
#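 Huh7 reporter line, Rab9 promoter upstream of luciferase. Compound exposure 24 h at 37 °C in reduced-serum medium with 10% FBS. Read-out: luminescence.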
# ELG1 repair inh = blocks ELG1-dependent DNA repair in HEK293T cells | HEK293T ELG1-luciferase reporter, luminescence, 16 h; DNA damage induced by 5-fluorouridine | Potency, µM (top dose mostly 46.1 µM), for inactives: top-dose activity change, negative = inhibition, hits mostly inhibitors | actives 2.3% (n = 330,000) | AID 504467; note: % is set by controls: 0 for no effect and ±100 for the full control effect; nearly all actives have a fitted effect of over 55% in size
#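 Luminescence from the luciferase reporter, measured 30 min after ONE-Glo reagent at room temperature, was the read-out. Beforehand, 2,000 cells per well were exposed for 16 hr at 37 °C to 5-fluorouridine together with compound or vehicle.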
# * = called active by the depositor; ? = inconclusive; . = not tested or not shown; [ ] = remark or other dose. Most compounds without a hit are left out; they make up all but 9.2% or so of the library. Calls come from the whole dose curve; as a rule, active = well fitted curve in the direction sought with a large enough effect; inconclusive = small, poorly fitted or top-dose-only effect, or another doubt; inactive = no such curve, though single readings can be large; an effect the other way counts as inactive or inconclusive. Potency is the fitted concentration of half-maximal effect.
SMILES,SMN2 splice enh,ELG1 genotox,FLuc modulator,NPC1 prom act,Rab9 promoter act,ELG1 repair inh
CCCC(C(=O)NC1CCCC1)N(Cc1ccc(OC)cc1)C(=O)c1snc(C(N)=O)c1N (stereo not drawn),.,-1%,1%,-2%,0%,-4%
CC(=O)c1sc(NC(=O)c2ccc(C(C)(C)C)cc2)nc1C,.,?,1.3µM*,1.6µM*,1.6µM*,?
O=C(O)c1cccc(NC(=S)N/N=C/c2cccnc2)c1,16%,?,11µM*,?,?,?
COc1ccc(N2CCN(c3ccc(S(=O)(=O)N(C(C)C)C(C)C)cn3)CC2)cc1,.,-17%,-2%,-7%,-6%,-8%
COc1cc2oc(=O)c(CC(=O)NCCc3ccccc3F)c(C)c2cc1OC,3%,.,2%,.,.,.
Cc1ccc(-c2cc(C(=O)Nc3nccs3)c3ccccc3n2)o1,-34%,-8%,11µM*,-3%,-4%,-19%
Cn1cccc1/C=C1\CCc2ccccc2C1=O,1µM*,?,1.5µM*,0.35µM*,0.13µM*,?
O=C(c1ccco1)N1CCN(c2nc3c(F)cc(F)cc3s2)CC1,.,.,24µM*,.,.,.
O=C1SC(SCc2ccccc2)=N/C1=C\c1ccc(C(=O)O)cc1,.,0%,24µM*,-2%,-3%,3%
COC(=O)COc1cccc(NC(=O)c2ccc(C)cc2)c1,-3%,3%,12µM*,-7%,-1%,-4%
CN(C)S(=O)(=O)c1ccc(C(=O)Nc2cccc(C(=O)N3CCOCC3)c2)cc1,.,-3%,-2%,0%,1%,-11%
CC1CCN(C(=O)c2ccc(NS(=O)(=O)c3ccc4[nH]c(=O)[nH]c4c3)cc2)CC1,.,-2%,6%,0%,-2%,0%
OC1(c2ccc(OC(F)F)cc2)CSC(=Nc2cccnc2)N1Cc1ccco1 (stereo not drawn),-92%,-15%,0%,-5%,-14%,18µM*
O=C(CSc1ccc2ccccc2n1)NCCCN1CCCC1=O,.,4%,.,.,.,?
CCOC(=O)c1[nH]c(C)c(C(=O)OCC(=O)NC(C)c2ccc(F)cc2)c1C (stereo not drawn),.,1%,6%,-26%,-24%,-8%
CCc1ccccc1NC(=O)c1cnc2sc(N3CCCC3)nn2c1=O,.,.,-6%,.,.,.
CC(C)C(=O)c1cc2c(cc1NC(=O)c1ccccc1F)OCCO2,.,.,4%,.,.,.
S=c1[nH]c2ccc3ccccc3c2[nH]1,10%,14%,-29%,11%,?,?
O=C(NCc1cccnc1)C(=O)NCC1OCCCN1S(=O)(=O)c1ccc(F)cc1 (stereo not drawn),.,-2%,5%,-6%,4%,10%
c1ccc(Nc2cccc(Nc3ccccc3)c2)cc1,22%,?,15µM*,24%,23%,?
Cc1cccc(C)c1Nc1c(-c2ccccc2F)nc2cccc(C)n12,-103%,.,1%,.,.,.
COCCn1c(=O)[nH]c2cc(C(=O)NCCN3CCN(c4cccc(Cl)c4)CC3)ccc2c1=O,-70%,-10%,2%,-12%,-10%,21µM*
COc1ccc(NC(=O)O/N=C2/CCCc3ccc(OC)cc32)cc1,.,2%,?,-4%,-28%,-8%
Cc1ccn2cc(-c3cccc(NC(=O)c4cccs4)c3)nc2c1,?,-1%,2.4µM*,19%,?,-7%
COc1cc2cc(CN(Cc3cccs3)C(=S)Nc3ccc(C)cc3)c(=O)[nH]c2cc1OC,?,-2%,1%,-4%,1%,5.2µM*
SMILES,SMN2 splice enh,ELG1 genotox,FLuc modulator,NPC1 prom act,Rab9 promoter act,ELG1 repair inh
CC(/C=N/NC(=O)c1nnn(-c2nonc2N)c1C)=C\c1ccccc1,.,?,?,28%,26%,3%
Cn1nc(C(=O)Nc2sc3c(c2C#N)CCCC3)ccc1=O,-15%,?,5.4µM*,17%,29%,?
COc1ccc(/C(N)=N/OC(=O)c2cc(-c3ccccc3)nc3ccccc23)cc1,-16%,-3%,?,2%,-1%,7%
COc1cccc(-c2noc(-c3ccc(Br)o3)n2)c1,22µM*,?,3µM*,2.5µM*,1.4µM*,?
Cc1ccc(NC(=O)C(=O)NCC(c2ccc3c(c2)OCO3)N2CCN(c3ccccc3)CC2)cc1 (stereo not drawn),.,.,-2%,.,.,.
O=c1[nH]c(C2CCN(S(=O)(=O)c3ccc(S(=O)(=O)NC4CC4)cc3)CC2)nc2c1nnn2Cc1cccc(F)c1,.,-1%,1%,-1%,0%,13µM*
Cc1ccc(NC(=O)c2ncn[nH]2)cc1,15%,8%,17µM*,10%,2%,?
COc1ccccc1N1CCN(C(=O)Cn2ncc3c(=O)oc4ccc(C)cc4c32)CC1,-5%,.,1%,.,.,.
Cc1csc(=N)n1-c1ccc(Cl)cc1,-5%,?,9.5µM*,?,3.5µM*,?
Cc1ccc(-n2nc3c(=O)n(C(C)C(=O)NC4CC4)nc(C)c3c2C)cc1 (stereo not drawn),.,1%[9.26 µM],-4%,0%,-2%,-21%
Cc1ccc(C(=O)CCC(=O)O)cc1,-3%,-2%,3%,4%,0%,0%
CCOC(=O)c1ccc2nc(C)c(CC)c(Cl)c2c1,.,0%,?,8%,-13%,?
Cc1nnc2sc(SCc3ccccc3)nn2c1=O,7%,3%,0%,1%,-6%,?
CC/C(=N\Nc1nncc2ccccc12)c1ccc(F)cc1,.,16µM*,12µM*,?,?,?
O=C(CCCc1ccccc1)N1CCc2ccccc21,11µM*,2.1µM*,2.1µM*,1.1µM*,0.45µM*,?
CCCCN(CC)C(=O)CSc1nc2c(sc(=S)n2-c2ccc(OCC)cc2)c(=O)[nH]1,-27%,-6%,17µM*,-2%,1%,-9%
Cc1cc(/C=N/Nc2nc(N)ncc2[N+](=O)[O-])c(C)n1-c1ccccc1F,.,?,0.048µM*,?,-17%,?
COc1ccc(C)cc1NC(=O)C(CCSC)NS(=O)(=O)c1ccc2c(c1)oc(=O)n2C (stereo not drawn),.,.,-3%,.,.,.
Cc1ccc(NC(=O)Nc2cccs2)c(Cl)c1,6%,.,8.5µM*,.,.,.
O=C(CCCOc1ccccc1)Nc1ccc2c(c1)OCCO2,.,?,12µM*,1%,3%,?
N#Cc1ccc(OCC(O)CN2CCN(c3ncc(C(F)(F)F)cc3Cl)CC2)cc1 (stereo not drawn),.,-13%,-4%,-18%,-15%,5.8µM*
CN1CCN(/N=C/c2ccc(-c3ccccc3)cc2)CC1,?,9%,19µM*,3.5µM*,?,?
